# High-throughput results as filed in PubChem.
# The full list was thinned out, with hits kept by preference.
# Pf Dd2 inh – qHTS Primary assay for Inhibitors of Plasmodium falciparum Dd2 growth in vitro. Potency, µM (top dose mostly 28.9 µM), inactives show at the highest dose activity, negative = inhibition, actives largely listed as inhibitors. P. falciparum Dd2 growth, SYBR Green, 72 h. 120,000 compounds, 4.3% hits; active means well fitted inhibition curve with a large enough effect;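 further: plate controls were DMSO vehicle for no effect and reference drug for full effect; nearly all actives have a fitted effect of over 65% in size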
#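 Readout: SYBR Green fluorescence, 485 nm excitation, 535 nm emission, after ~16 h lysis at 37C. Before that, Dd2-infected red cells (2.5% hematocrit) grew 72 h with compound, 29 uM top final concentration.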
# The depositor's hits bear a star; i = inactive; [ ] = dose if it differs, or a comment. Potency means the concentration at half of the fitted maximal effect.
SMILES,Pf Dd2 inh
O=C(CCC1CC1)N1CCN(c2ncnc3ccsc23)CC(O)C1 (stereo not drawn),0%
O=C(NCCc1ccccc1)[C@@H]1C[C@H](c2ccc(F)cc2)N([S+](=O)([O-])C2CC2)C1,i
O=C1Cc2c(-c3ccccc3Cl)n[nH]c2CN1Cc1ccccc1,7%[44.1 µM]
O=C(CC1CCOCC1)NCC1CCN(Cc2cccc(F)c2)CC1,-3%
O=C(c1cn[nH]c1)N1CCC(c2nc(CCOCC3CCOCC3)no2)C1 (stereo not drawn),7%
CCc1cccc2c(C(CC(=O)NCCc3ccc(OC)c(OC)c3)c3cccc(OC)c3)c[nH]c12 (stereo not drawn),-16%
O=C(CCS(=O)(=O)c1cc(Br)cc2c1N(C(=O)C1CC1)CC2)N1CCN(c2ccc(F)cc2)CC1,7.9µM*
COCCc1nncn1C1CCNCC1,2%
COc1cc(OC)cc(C(=O)N[C@@H]2CN(C3CCOCC3)C[C@H]2CN(C)C)c1,i
CCc1ccccc1NC(=O)C1c2ccccc2C(=O)N(CCOC)C12CCCC2 (stereo not drawn),i
Cc1ncncc1C(=O)N1CCOC(CC(c2ccccc2)c2ccccc2)C1 (stereo not drawn),-17%
NC(=O)[C@@H]1C[C@H](Oc2cccnc2)CN1S(=O)(=O)c1ccc2c(c1)OCCO2,8%
O=C(N[C@H]1CCN2C(=O)N(c3cccc4nsnc34)C(=O)[C@@H]2C1)c1ccc(F)c(Cl)c1,-15%
O=C1NCCCCCN(C(=O)NC2CCCCC2)[C@H]2CCCC[C@@H]12,17%
Cc1cccc(C)c1NC(=O)CSc1nc(-c2ccccc2)nc2c1Cc1c(CO)cnc(C)c1O2,12%
COc1ccc2nc(C[C@@H]3C[C@@H](C(C)C)[C@H](CNCc4ccc(NC(C)=O)cc4)C=C3C)[nH]c2c1,i
O=C(C1CC1)N1CC[C@](O)(c2ccccc2)[C@H](N2CCCC2)C1,i[5.79 µM]
CCc1ccccc1S(=O)(=O)N1CCN(C2(CC)CCN(C(=O)NC)C2)CC1 (stereo not drawn),-27%
COc1ccc(-c2cc3nc(C)c(CCC(=O)N4CCN(c5cccc(Cl)c5)CC4)c(C)n3n2)c(OC)c1,10µM*
O[C@@H]1CCN(c2nccc(C3(c4ccccc4Cl)CCNCC3)n2)C1,-17%
CCc1cccc(C)c1NC(=O)C1CCN(S(=O)(=O)c2cc(Br)cc3c2N(C(C)=O)CC3)CC1,-25%
CC(C)C[C@H]1NC(=O)[C@@H]2C[C@@H](n3nnc(C(N)=O)c3C(N)=O)CCN2C1=O,31%[44.1 µM]
CC1(C)[C@H](Cc2cc(CN3CCOCC3)on2)C[C@@H]1N,-17%[44.1 µM]
COC(=O)c1c(NC(=O)COc2cccc(C(F)(F)F)c2)sc2c1CCCC2,77%
O=C(NC1CCN(c2ccc(F)cc2)C1=O)c1ccccc1C(F)(F)F (stereo not drawn),i
SMILES,Pf Dd2 inh
Cc1ccc(-c2noc(-c3ccc(NCC4CCCO4)c([N+](=O)[O-])c3)n2)cc1 (stereo not drawn),18%
COCC(=O)N[C@@H]1CN(Cc2cc(F)c(F)c(F)c2)C[C@H]1CO,33%
O=C1N(CC2CCOCC2)CCOC12CCN([S+](=O)([O-])c1ccccc1)CC2,-2%[44.1 µM]
CNCC(=O)N1CCCC(N2CCN(c3ccc(OC)cc3)CC2)C1 (stereo not drawn),0%
N#Cc1ccc2nc([C@H]3CCN(Cc4ccccc4)C3)[nH]c2c1,-15%[44.1 µM]
O=C(c1cccnc1)N1CCC2(CC1)C(=NC1CCCC1)NC(=O)N2c1cc(F)cc(F)c1,10%
COc1ccc(CC(=O)NCCc2csc(-c3cccc(C)c3)n2)cc1,13µM*
C#CCNC(=O)c1nc(-c2cccc(C(F)(F)F)c2)c2cnccn12,3.5µM*
Cc1ccc([S+](=O)([O-])c2nnn3c2nc(NCc2ccncc2)c2ccccc23)cc1,7%
CN1c2cc(C(=O)Nc3cccc(OC(F)(F)F)c3)ccc2C(=O)N2CCCCC21 (stereo not drawn),-20%
CC(=O)NC1CCCN(Cc2cccc(OCCN3CCOCC3)c2)C1 (stereo not drawn),1%
CC(C)CCN1CCC2(C1)C(=NC1CCCC1)NC(=O)N2c1cc(F)cc(F)c1 (stereo not drawn),8.9µM*
Cc1cc(Br)cc2c1N(Cc1ccccc1OC(C)C)C(=O)C2=O,11µM*
O=C1CCCCCN1CCC(=O)N1CCn2nc(Cc3ccccc3)cc2C1,-20%
Clc1ccccc1C1(c2ccnc(NC3CCC3)n2)CCNCC1,7.1µM*
COc1ccc(C)cc1Nc1c2c(nc3ccccc13)CCC2,13µM*
CCn1ncc(N2CCC(NC(=O)Cc3ccc(C)cc3)CC2)cc1=O,i
O=C(C1CCCC1)N1CCCC(c2nc(C3CCOCC3)no2)C1 (stereo not drawn),7%
Cc1noc(C)c1[S+](=O)([O-])N1CCC(c2nnc3n2C(C(=O)O)CC3)CC1 (stereo not drawn),0%
COc1cccc(CC(=O)N2CCOCCNC(=O)[C@@H]3CCCC[C@@H]32)c1,i
COc1ccccc1C(=O)Nc1cc2c(cc1N1CCCC1)n(C)c(=O)c(=O)n2C,-2%
CCOC(=O)c1ccc(N2C(=O)c3n[nH]c(-c4cccs4)c3C2c2cccc(OC)c2)cc1 (stereo not drawn),3.5µM*
O=C1CCN(Cc2ccccc2)CCOCCN1,0%
Cc1nc2ncccn2c1C(=O)N[C@H]1CCOC[C@H]1C1CCOCC1,-2%
O=C(O)CCC(=O)N1CCC2(CC1)CC(c1cccnc1)=NO2,6%
SMILES,Pf Dd2 inh
CCOc1ccccc1CN1CCCCCNC(=O)CC1c1ccccc1 (stereo not drawn),7.9µM*
CCC(=O)N(C1CCOCC1)C1CCN(S(=O)(=O)c2ccccc2F)CC1,-30%
CC1=NS(=O)(=O)N(C)C=C1C(=O)OCc1nc(-c2ccc(F)cc2)no1,56%
c1ccc(-c2[nH]ncc2CN2CCCC(N3CCN(c4ccccc4)CC3)C2)cc1 (stereo not drawn),-3%
Cc1c(Cl)cccc1NC(=O)CN1C(=O)NC(c2ccc(Cl)cc2)C2=C1COC2=O (stereo not drawn),-26%
NC(=O)CCC[C@H]1NC[C@@H]2C[C@H]1CN(Cc1ccccc1)C2,-24%
O=C(c1ccc(Cl)cc1)N1CCC2(CC1)CN(c1ccccc1)C(=O)c1ccccc1O2,-17%
O=C1c2c(-c3nc(-c4ccsc4)no3)nnn2CCN1Cc1cc(F)cc(F)c1,i
CCCNC(=O)N1CC(Oc2ccc(-c3nc(-c4ccccc4)no3)cc2)C1,i[5.79 µM]
CC1=C[C@@H](CNC(=O)CN(C)C)[C@H](C(C)C)C[C@H]1Cc1nc2ccc(Cl)cc2[nH]1,6.3µM*
Cc1cccc(C)c1Oc1ncccc1CNC(=O)c1[nH]ncc1Cl,i
COCCN1CCCCCC(O)c2cc(C(=O)NCC(C)C)ccc21 (stereo not drawn),-11%
Cc1cc(N2CCCCC2)nc2ccc(NC(=O)/C=C/c3ccccc3OC(C)C)cc12,2.8µM*
CCn1ncc(N2CCCC(CC(=O)NCc3ccccn3)C2)cc1=O (stereo not drawn),2%
CN(CC(=O)N1CCC2(CC1)CN(CC(=O)O)C(=O)O2)Cc1cccnc1,7%
CN1CCCN(C[C@@H]2CN(C(=O)C3(Cn4cccn4)CC3)C[C@@H]2CO)CC1,-4%
CC(C)c1ccc(-c2noc(SCC(=O)N3CCCCC3C)n2)cc1 (stereo not drawn),2.2µM*
O=C1NC2(CCN(C(=O)c3ccccc3)CC2)COc2ccccc21,i
